An excerpt weighted towards active compounds, which were near 1.1% of everything screened.
SNCA expr inhib = SNCA gene expression inhibition; HEK-293 SNCA-luciferase knock-in, luminescence, 24 h; Potency, µM (top dose mostly 57.2 µM), without a hit: top-dose activity change, negative = inhibition, hits mostly inhibitors; 140,000 tested, 0.17% active; AID 1671194;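 note: potency is the fitted concentration of half-maximal effect; plate controls were DMSO cells for no effect and cell-free wells for full effect; nearly all actives have a fitted effect of over 45% in size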
HEK293 viab = counter-screen for SNCA expression inhibitors: cell viability | HEK-293-SNCA-luc viability, GF-AFC fluorescence, 24 h | Potency, µM (series often up to 57.1 µM), inactives show top-dose activity change, negative = cytotoxicity, most hits filed as cytotoxic | 150,000 tested, 0.12% active;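 note: potency is the fitted concentration of half-maximal effect; 0% = DMSO-treated cells and -100% = medium-only wells without cells; nearly all actives have a fitted effect of over 30% in size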
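HEK-293-SNCA-luc cells (1500/well) plated 24 h, then exposed 24 h to a dilution series; GF-AFC added 30 min at 37C, fluorescence 405/540 nm; normalised to medium-only and DMSO wells, Hill fit.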
IP6K1 inh = blocks human inositol hexakisphosphate kinase 1. IP6K1 kinase, ADP-Glo luminescence, 2 h; stronger effect = lower value. activity change, % (series mostly up to about 58 µM). 140,000 tested, 0.81% active. AID 1645851; in the data active = activity change below about -25%
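ADP-Glo luminescence measures ADP made by human IP6K1 during a 2 h RT reaction with ATP/IP6 (mix at 1.3 mM/130 uM); top library doses 57.5 and 19.1 uM final.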
GPT2 inhibitor = GPT2 alanine aminotransferase inhibition; Q8TD30; Recombinant GPT2, coupled pyruvate oxidase/HRP Amplex Red fluorescence; Potency, µM (series often up to 57.7 µM), for inactives: top-dose activity change, negative = inhibition, usual class: inhibitors; 100,000 tested, 0.25% active; AID 1671188; note: potency is the fitted concentration of half-maximal effect; nearly all actives have a fitted effect of over 60% in size
Target sequence (Q8TD30 whole entry, looked up): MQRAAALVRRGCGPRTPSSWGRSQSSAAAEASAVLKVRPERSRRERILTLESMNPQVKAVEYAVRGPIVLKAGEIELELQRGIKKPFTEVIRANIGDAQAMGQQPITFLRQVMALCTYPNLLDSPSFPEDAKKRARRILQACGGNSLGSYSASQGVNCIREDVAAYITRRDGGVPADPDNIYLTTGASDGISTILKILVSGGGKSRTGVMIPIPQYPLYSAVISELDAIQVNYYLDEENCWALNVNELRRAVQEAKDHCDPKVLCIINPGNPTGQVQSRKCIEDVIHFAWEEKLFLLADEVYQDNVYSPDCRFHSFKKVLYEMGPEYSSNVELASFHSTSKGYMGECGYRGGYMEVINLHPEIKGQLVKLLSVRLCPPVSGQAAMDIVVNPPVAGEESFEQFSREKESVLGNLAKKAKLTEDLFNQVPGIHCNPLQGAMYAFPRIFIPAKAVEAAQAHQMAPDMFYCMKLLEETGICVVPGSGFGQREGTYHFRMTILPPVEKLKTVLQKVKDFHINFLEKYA
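GPT2 10ng/uL, a-KG 250uM, L-Ala 2mM, HEPES pH7.5 + 0.0001% Tween; 30 min RT. Then Amplex mix (PO/HRP/ThPP), 30 min RT dark, fluorescence. AOA 50uM used as positive control.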
IP6K1 conf = confirmation of human IP6K1 inhibitors; shares compounds with IP6K1 inh; recombinant IP6K1 kinase, ADP-Glo luminescence, 2 h; Potency, µM (highest dose often 49 µM), without a hit: at the highest dose activity change, negative = inhibition, hits mostly inhibitors; 1,200 tested, 13% active; AID 1645852; note: potency is the fitted concentration of half-maximal effect; nearly all actives have a fitted effect of over 65% in size
An asterisk follows results filed as active; i = inactive; ? = inconclusive; / = no result shown; [ ] = another dose, or the depositor's remark. Unless noted, calls come from the whole dose curve; as a rule, active = well fitted curve in the direction sought with a large enough effect; inconclusive = small, poorly fitted or top-dose-only effect, or another doubt; inactive = no such curve, though single readings can be large; an effect the other way counts as inactive or inconclusive. Unless noted, % is set by controls: 0 for no effect and ±100 for the full control effect.

SMILES	SNCA expr inhib	HEK293 viab	IP6K1 inh	GPT2 inhibitor	IP6K1 conf
Cn1c(=O)nc2n(-c3ccc(Cl)c(Cl)c3)c3cc(Cl)ccc3cc-2c1=O	?	-8%	8	/	/
COC(=O)c1ccc(NC(=O)CN(C)S(=O)(=O)c2ccc(Br)s2)cc1	-28%	-4%	-45*	/	?
Cc1cccc(NC(=O)Cn2c(=O)n(Cc3ccc(C(=O)NCc4ccc5c(c4)OCO5)cc3)c(=O)c3ccccc32)c1	15%	-2%	-10	/	/
Cc1cccc(NC(=O)Cn2nnc(C(=O)Nc3ccc(F)c(Cl)c3)c2N)c1	3%	-13%	-34*	/	-17%
COc1cccc(NC(=O)Cn2nc3c(cc2=O)CN(C(C)=O)CC3)c1	24%	-4%	2	i	/
O=C1CC(c2ccc(F)cc2)c2c(c3ccccc3[nH]c2=O)O1 (stereo unspecified)	-29%	5%	-28*	/	13%
C[C@@H]1C[C@H]2O[C@@H]2/C=C\C=C\C(=O)Cc2c(Cl)c(O)cc(O)c2C(=O)O1	/	-11%[12.5 µM]	-27*	4%[17.1 µM]	/
Oc1cccc(Nc2ncnc3sc4c(c23)CCCC4)c1	15%	-25%	-28*	/	?
Cc1cccc(CN2CCNc3cc(-c4ccnc(C)c4)ncc3C2)c1	0%[87.6 µM]	?	-29*	5%[88.5 µM]	-17%
CCOC(=O)[C@H](CCc1ccccc1)N[C@@H](C)C(=O)N1Cc2ccccc2C[C@H]1C(=O)O	20%[25.6 µM]	2%[23.9 µM]	-1	4%	/
Cc1ccc(C(=O)Nc2noc3ccccc23)cc1	/	-10%	-55*	-3%	?
CC(C)CCC1=NC2(CCN(C(=O)CCN3CCCCC3=O)CC2)C(=O)N1	-6%	-3%	-35*	-8%[11.5 µM]	-14%
CCOCCN1C(=O)COC[C@@H]1[C@H](O)c1ccc(NC(=O)c2ccccc2OC)cc1	-28%[87.6 µM]	5%[87.6 µM]	-4	i	/
c1ccc(Oc2cc3c(cn2)NCCN(Cc2ccsc2)C3)cc1	11%[87.6 µM]	6%[87.6 µM]	-29*	i	-4%
O=C(c1ccccc1)n1nc(-c2ccco2)nc1NCc1ccccc1Cl	68%	5%	-31*	/	-22%
Cc1nn(-c2ccccc2)c2c1C(C)N(C1CCCN(C(=O)NC3CCCC3)C1)C2=O (stereo unspecified)	/	/	7	/	/
CN(Cc1ccccc1)C(=O)c1ccc(S(=O)(=O)Nc2ccccc2)cc1	/	/	/	/	-9%
COc1ccc(CN2CCc3nc(N4CCN(C)CC4)[nH]c(=O)c3CC2)c(OC)c1OC	5%	-12%	27	2%	/
O=C(N[C@H]1[C@H](O)[C@H](O)C[C@@H]1c1ccc(C(F)(F)F)cc1)c1ccc2c(c1)OCCO2	0%[87.6 µM]	?	14	-6%[88.5 µM]	/
CCOc1ccc(-c2nnc(SCC(=O)N(CC)c3cccc(C)c3)o2)cc1	0%	2%	-3	/	/
Nc1ccc(N=Nc2ccccc2)c(N)n1	143%[25.6 µM]	13%[23.9 µM]	-37*	3%	?
CN(Cc1cnn(C)c1)C(=O)C1C2C(=O)N(Cc3ccc(F)cc3)C[C@@]23C=C[C@@H]1O3 (stereo partly specified)	-20%	-5%	-42*	4%[11.5 µM]	-13%
O=C(Cn1nc2c(cc1=O)CCCC2)NC1CCCc2c1[nH]c1ccccc21 (stereo unspecified)	4%	1%	-18	i	/
COc1ccc(-c2cc3nc(N)cc(=O)n3[nH]2)cc1	84%	-4%	-48*	/	?
Cc1ccc(S(=O)(=O)N2CCCc3cc(NS(=O)(=O)c4cccc(Cl)c4)ccc32)cc1	?	-23%	-26*	/	6%
SMILES	SNCA expr inhib	HEK293 viab	IP6K1 inh	GPT2 inhibitor	IP6K1 conf
Cc1ccc(Cl)cc1Nc1nn2c(=O)c3ccc(C(=O)NCc4cccs4)cc3nc2s1	-7%	-9%	7	/	/
COc1ccc(CN(C)Cc2cccs2)cc1OCC(O)CN1CCN(C)CC1 (stereo unspecified)	-1%	-16%	18	i	/
Cc1c(C)n(C)c2ccc(C(=O)N3CCN(c4ccccc4)CC3)cc12	11%	9%	-27*	/	-17%
Cc1ccc(C(=O)N2CCC3(CC2)CC(N(Cc2ccc(F)cc2)C2CC2)CCO3)cn1 (stereo unspecified)	2%	-3%	-26*	1%	4%
CCN1CCN(Cc2ccc(NC(=O)c3ccc(C)c(/C=C/c4cnc5[nH]ccc5c4OC)c3)cc2C(F)(F)F)CC1	/	24µM*	-39*	1%	4.6µM*
COC(=O)c1c(SCC(=O)Nc2cc(C)cc(C)c2)[nH]c2ccccc2c1=O	-21%	-11%	-47*	/	?
O=C(Cc1c[nH]c2ncc(-c3cccc(OC(F)(F)F)c3)cc12)NCc1cccnc1	-11%[87.6 µM]	-16%[87.6 µM]	-13	?	/
CCn1c(C2CCCN(C(=O)Cc3c[nH]c4ccccc34)C2)nn(C)c1=O (stereo unspecified)	-3%	1%	-2	i	/
NCCCNc1ccc(Nc2nccc(Nc3cc(C4CC4)[nH]n3)n2)cc1	/	?	-8	?	/
Cc1cccc(N2CCN(C(=O)c3ccc4c(c3)c(C)c(C)n4C)CC2)c1C	56%	2%	1	/	/
Cc1nc(CC(=O)N2CC[C@@H](NC(=O)c3cnccn3)[C@H](O)C2)cs1	2%	2%	-4	i	/
CN(Cc1ccccc1)C(=O)CSc1c2c(nc3ccc(Cl)cc13)CCCC2	?	?	28	/	/
COCCN(Cc1cccs1)S(=O)(=O)c1cc(-c2cc(C)no2)ccc1C	-25%	-4%	-33*	/	?
CC(C)c1ccc(CC(=O)N2CCCc3ncc(C(=O)Nc4cccc(Cl)c4)cc32)cc1	?	?	7	3%	/
Cc1ccc(-c2csc(=Nc3ccc(F)cc3)n2Cc2ccc3c(c2)OCO3)cc1C	80%	26%	-36*	/	-5%
CCS(=O)(=O)c1c(Nc2cc(C)ccc2C)sc(C(=O)c2ccccc2)c1N	6%	-27%	7	/	/
c1ccc(-c2noc(-c3ccc(OC4CNC4)cc3)n2)cc1	10µM*	-1%	8	i	/
CCOC(=O)c1ccc(NC(=O)CSc2nnc(-c3ccncc3)n2-c2ccccc2)cc1	28%	0%	-27*	/	21%
CC(C)OCCCNC(=O)CCCN1C(=O)CCn2nc(-c3cccn3C)cc21	-1%	12%	-34*	/	11%
CCOc1ccc(NS(=O)(=O)c2ccc(-c3cc(C)no3)s2)cc1	-15%	8%	-4	/	/

Assay outcomes as filed in PubChem BioAssay.
